Laboratory results reported in the supplement of paper PMC13392028.
The full ranking holds about 4,100 sequences; the median of “RBNS R-value (6-mer enrichment in protein-bound RNA vs input library)” is about 0.96, and the highest 2% start at about 2.4. Shown is part of a subset that was picked to be rich in the highest values.

Tested on: PyIESI-1 RRM domain (Plasmodium yoelii PY17X_0911200 aa 795-956, GST fusion)
Test: RBNS R-value (6-mer enrichment in protein-bound RNA vs input library) (ratio); higher = stronger binding preference; the methods of the paper give 50 / 100 / 500 nM protein instead
Method: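 RNA Bind-n-Seq: recombinant GST-tagged IESI-1 RRM domain was incubated at room temperature with a random 40-nt in vitro transcribed RNA library at 250, 500 or 1000 nM protein. Bound RNA was pulled down on glutathione beads and sequenced. R-value is the enrichment of each 6-mer in the bound RNA relative to the input library. Each 6-mer sits inside the random 40-mer context, not as an isolated oligo. Values are replicate 1 only.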

Row | Sequence | RBNS R-value (protein concentration: 250 nM) | RBNS R-value (protein concentration: 500 nM) | RBNS R-value (protein concentration: 1000 nM)
1 | AGGAUA | 0.874 | 0.876 | 0.848
2 | GAUAGU | 1.39 | 1.41 | 1.45
3 | GCGCAG | 1.01 | 1.03 | 1.03
4 | CCUGAC | 1.32 | 1.33 | 1.34
5 | GUGAUU | 4.55 | 4.24 | 4.44
6 | UGCGCU | 1.27 | 1.25 | 1.26
7 | GGGAUG | 1.3 | 1.28 | 1.27
8 | CAGAUU | 1.53 | 1.52 | 1.61
9 | GUAGUG | 0.958 | 0.965 | 0.926
10 | GAUUUU | 3.71 | 3.43 | 3.56
11 | GAUGAA | 4.07 | 3.66 | 3.68
12 | GUGAAU | 0.995 | 1 | 0.944
13 | UAUUCA | 0.554 | 0.565 | 0.571
14 | GAUAUU | 1.57 | 1.65 | 1.77
15 | GACAUG | 1.52 | 1.48 | 1.5
16 | UAUGCA | 0.689 | 0.714 | 0.705
17 | CAUUUA | 0.421 | 0.449 | 0.427
18 | CGAUUU | 2.59 | 2.56 | 2.71
19 | UCGAUA | 1.17 | 1.23 | 1.29
20 | GAUGAC | 3.66 | 3.41 | 3.46
21 | AAAUGA | 2.48 | 2.3 | 2.4
22 | CAAGGA | 1 | 0.973 | 0.963
23 | UGGAUU | 1.02 | 1.04 | 1.01
24 | UAUGUC | 0.642 | 0.672 | 0.661

Row | Sequence | RBNS R-value (protein concentration: 250 nM) | RBNS R-value (protein concentration: 500 nM) | RBNS R-value (protein concentration: 1000 nM)
25 | GCAGUG | 1.11 | 1.14 | 1.12
26 | GACGAG | 1.19 | 1.18 | 1.13
27 | CGAUGC | 2.07 | 2.1 | 2.31
28 | CUAUUU | 0.653 | 0.681 | 0.664
29 | CAUUAC | 0.471 | 0.51 | 0.491
30 | GACUCG | 1.11 | 1.13 | 1.07
31 | CGAUCU | 1.15 | 1.15 | 1.19
32 | AUUGAG | 1.23 | 1.24 | 1.21
33 | GAUUGC | 3.17 | 2.85 | 2.87
34 | UCCAGU | 0.838 | 0.85 | 0.831
35 | AAUGGU | 0.878 | 0.894 | 0.881
36 | GUUUGG | 0.834 | 0.866 | 0.813
37 | AAUGUA | 0.646 | 0.662 | 0.639
38 | CUAAGC | 0.741 | 0.738 | 0.733
39 | GAAUGU | 0.999 | 1 | 0.972
40 | UGAUCC | 2.58 | 2.6 | 2.82
41 | GAUCAG | 1.21 | 1.23 | 1.26
42 | GGUUCG | 0.887 | 0.904 | 0.88
43 | AGUCCU | 0.811 | 0.839 | 0.826
44 | ACGAAU | 0.896 | 0.896 | 0.865
45 | ACGAAC | 0.96 | 0.939 | 0.926
46 | CAUUUU | 0.849 | 0.886 | 0.903
47 | UCUUCC | 0.978 | 1.01 | 1.03
48 | GACAAC | 1.09 | 1.07 | 1.07

Row | Sequence | RBNS R-value (protein concentration: 250 nM) | RBNS R-value (protein concentration: 500 nM) | RBNS R-value (protein concentration: 1000 nM)
49 | ACCCAG | 1.32 | 1.27 | 1.32
50 | CCUGAU | 4.76 | 4.47 | 4.65
51 | UUAGCC | 0.885 | 0.907 | 0.915
52 | UGAUUA | 6.31 | 5.88 | 6.3
53 | GAUUAA | 2.47 | 2.37 | 2.56
54 | UACUUC | 0.69 | 0.719 | 0.702
55 | UAUGGC | 1.41 | 1.37 | 1.34
56 | GAUAAU | 1.7 | 1.73 | 1.86
57 | GAUAUA | 1.32 | 1.36 | 1.53
58 | GAUGUC | 2.55 | 2.44 | 2.5
59 | UGAUCA | 2.37 | 2.38 | 2.64
60 | AGAUAC | 1.02 | 1.09 | 1.09
61 | ACCUCG | 1.08 | 1.06 | 1.06
62 | AAUUCG | 1.08 | 1.08 | 1.08
63 | CCAAAA | 1.14 | 1.1 | 1.11
64 | UAUUGA | 1.66 | 1.61 | 1.65
65 | GAUUCG | 2.64 | 2.49 | 2.51
66 | CGAUGG | 2.05 | 1.98 | 2
67 | CAAGGC | 0.956 | 0.935 | 0.949
68 | AAUGCG | 0.941 | 0.968 | 0.97
69 | CGUCGU | 0.673 | 0.674 | 0.653
70 | AACAUA | 0.429 | 0.465 | 0.417
71 | GAUGGU | 1.92 | 1.85 | 1.9
72 | UGAUAA | 4.34 | 4.21 | 4.69

Row | Sequence | RBNS R-value (protein concentration: 250 nM) | RBNS R-value (protein concentration: 500 nM) | RBNS R-value (protein concentration: 1000 nM)
73 | CAUGAA | 0.887 | 0.913 | 0.901
74 | CAUGAG | 0.978 | 0.984 | 0.979
75 | GAUUAC | 2.72 | 2.65 | 2.82
76 | CAUUUC | 0.888 | 0.94 | 1
77 | GCCCUU | 0.971 | 1.02 | 1.03
78 | CUCGGA | 0.971 | 0.974 | 0.939
79 | GUUGAG | 0.856 | 0.907 | 0.877
80 | GCGUCG | 0.809 | 0.784 | 0.765
81 | UGAUCG | 1.64 | 1.68 | 1.74
82 | GAUUGG | 2.35 | 2.26 | 2.17
83 | GGUAGU | 0.858 | 0.895 | 0.812
84 | UUAUGA | 1.76 | 1.72 | 1.81
85 | GGAUUG | 1.22 | 1.22 | 1.15
86 | AAUUUC | 1.1 | 1.11 | 1.15
87 | UCGUGG | 0.808 | 0.811 | 0.782
88 | GAUAGC | 2.53 | 2.39 | 2.48
89 | AAUGAG | 1.03 | 1.07 | 1.04
90 | UAUGAA | 0.826 | 0.838 | 0.811
91 | AGAUAG | 1.08 | 1.1 | 1.11
92 | UCAGAC | 0.883 | 0.894 | 0.893
93 | GUGGCC | 0.987 | 0.981 | 0.976
94 | UAGGAG | 0.934 | 0.936 | 0.887
95 | CCAUUU | 0.871 | 0.913 | 0.936
96 | AAUGCU | 0.903 | 0.932 | 0.944

Row | Sequence | RBNS R-value (protein concentration: 250 nM) | RBNS R-value (protein concentration: 500 nM) | RBNS R-value (protein concentration: 1000 nM)
97 | AAUUCU | 1.06 | 1.05 | 1.06
98 | UUGGUC | 0.872 | 0.953 | 0.884
99 | CGAUGA | 3.48 | 3.36 | 3.47
100 | CAUGUC | 0.705 | 0.722 | 0.733
101 | AAUUCC | 1.12 | 1.09 | 1.12
102 | CCGGCG | 1.06 | 1.09 | 1.08
103 | GAAUCA | 0.819 | 0.828 | 0.81
104 | ACUGCG | 1.12 | 1.13 | 1.13
105 | GAACCU | 1.11 | 1.1 | 1.07
106 | GAUGUA | 2.51 | 2.41 | 2.52
107 | CUGACC | 1.23 | 1.22 | 1.27
108 | CUGAAU | 1.09 | 1.11 | 1.07
109 | GAUGUG | 3.46 | 3.14 | 3.14
110 | GAUUGA | 3.24 | 3.03 | 3.05
111 | AGAUUU | 1.72 | 1.72 | 1.83
112 | ACGAUC | 0.998 | 1 | 1.05
113 | AUAUAA | 0.522 | 0.55 | 0.539
114 | AGCUGA | 1.72 | 1.68 | 1.68
115 | AUUUGA | 2.85 | 2.67 | 2.75
116 | GUAUGU | 0.702 | 0.701 | 0.677
117 | AGCCUG | 1.33 | 1.33 | 1.36
118 | GGAUAU | 0.856 | 0.872 | 0.845
119 | GGUGAU | 2.66 | 2.69 | 2.75
120 | CUGAUU | 6.33 | 5.69 | 5.82
